Source: a collection of fitness landscapes (doi:10.1016/j.celrep.2020.107928)
The full ranking holds about 81,000 sequences; the median of “one-hybrid fitness for binding NBS DNA” is about -0.1, and the highest 2% start at about 0.36. For the sample, the highest values were picked, then their nearest neighbours and some sequences at random.

B1: Caulobacter ParB omega fusion; a variant is named by its letters at X, in order, B8GW30 (parent)
chain: MESVVVGEPGMSEGRRGLGRGLSALLGEVDAAPAQAPGEQLGGSREAPIEILQRNPDQPRRTFREEDLEDLSNSIREKGVLQPILVRPSPDTAGEYQIVAGERAWRAAQRAGLKTVPIMVRELDDLAVLEIGIIENVQRADLNVLEEALSYKVLMEKFERTQENIAQTIGKSXSHVANXMRLLXLPDEVQSYLVSGELTAXHARAIAAAADPVALAKQIIEGGLSVRETEALARKAPNLSAGKSKGGRPPRVKDTDTQALESDLSSVLGLDVSIDHRGSTGTLTITYATLEQLDDLCNRLTRGI

Variants of: B1
Assay: one-hybrid fitness for binding NBS DNA (the Noc-binding site; scaled: cognate 1, non-cognate 0); higher = stronger binding
Settings: with NBS DNA site
In short: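 In E. coli USO, a HIS3 reporter with its site placed 19 bp from the promoter was used to select Caulobacter ParB variants randomised at four specificity codons. Growth lasted 48 hours at 37°C on histidine-free M9 containing 0.1 mM IPTG and 5 mM 3-AT. Fitness was taken as the log change in variant-to-wild-type read ratio from Illumina sequencing of pre- and post-selection plasmids, rescaled between the non-cognate and cognate sites.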

Variant | one-hybrid fitness for binding NBS DNA
QRGC | 0.402
QPGC | ≤ 0.2
QSGQ | ≤ 0.2
QCGQ | 0.24
QRGM | 0.436
QRGS | 0.7
QCGM | ≤ 0.2
QRGP | 0.301
QSGM | ≤ 0.2
QRGQ | 0.435
QCGC | 0.244
QRGD | 0.293
VHHD | ≤ 0.2
KQFT | ≤ 0.2
IGSG | ≤ 0.2
ERAV | ≤ 0.2
LHVR | ≤ 0.2
AGVC | ≤ 0.2
QSQV | ≤ 0.2
LPLC | ≤ 0.2
DDTM | ≤ 0.2
HYPY | ≤ 0.2
IAHC | ≤ 0.2
SVFR | ≤ 0.2
YVTV | ≤ 0.2
PPVI | ≤ 0.2

Variant | one-hybrid fitness for binding NBS DNA
KLLL | ≤ 0.2
QRIP | ≤ 0.2
QPIT | ≤ 0.2
QRIT | 0.678
QSIT | 0.353
QRPG | ≤ 0.2
QRPT | 0.576
QAPT | 0.23
QCIT | 0.432
RPKK | ≤ 0.2
VPVE | ≤ 0.2
TFHR | ≤ 0.2
VTIG | ≤ 0.2
DETM | ≤ 0.2
LSSE | ≤ 0.2
IPSD | ≤ 0.2
QNKS | 0.355
QIKS | 0.497
QIKN | 0.223
QSVH | ≤ 0.2
QPKS | ≤ 0.2
QCKS | 0.711
QSKH | 0.587
QSKS | 0.645
QIVS | ≤ 0.2
QSDH | ≤ 0.2

Variant | one-hybrid fitness for binding NBS DNA
TVQG | ≤ 0.2
DATH | ≤ 0.2
YDTE | ≤ 0.2
TATG | ≤ 0.2
KRHE | ≤ 0.2
MHPT | ≤ 0.2
RINQ | ≤ 0.2
QTAY | 0.306
QTFR | 0.584
QTFF | ≤ 0.2
QTAR | 0.768
QTAQ | 0.251
QTFG | ≤ 0.2
SPYR | ≤ 0.2
SHAM | ≤ 0.2
QYVA | ≤ 0.2
QYKA | 0.531
QYRA | 0.558
QYNA | 0.269
QYYA | 0.271
QYDA | ≤ 0.2
QPFC | ≤ 0.2
FPTR | ≤ 0.2
KLDM | ≤ 0.2
RRQY | 0.525
RPQY | ≤ 0.2

Variant | one-hybrid fitness for binding NBS DNA
RCSY | ≤ 0.2
RRSY | 0.393
RCAY | ≤ 0.2
RRHY | 0.452
RCQY | ≤ 0.2
RRFY | 0.314
RRAY | 0.405
RSHY | ≤ 0.2
RSSY | ≤ 0.2
RCHY | 0.215
SRQM | ≤ 0.2
LMKG | ≤ 0.2
SMNN | ≤ 0.2
YTVM | ≤ 0.2
DLVK | ≤ 0.2
HQPS | ≤ 0.2
VMQT | ≤ 0.2
SRLY | ≤ 0.2
RIDV | ≤ 0.2
AWTG | ≤ 0.2
PYAQ | ≤ 0.2
HRAG | ≤ 0.2
RNYQ | ≤ 0.2
RRNY | 0.589
RRDY | 0.306
RRYY | 0.349

Variant | one-hybrid fitness for binding NBS DNA
RRRY | 0.798
RCNY | 0.221
RCRY | 0.363
WRPY | ≤ 0.2
LPLQ | ≤ 0.2
QRKR | 1.08
NRKR | 0.309
QWKR | 0.356
QRVR | 0.839
YQNG | ≤ 0.2
TVTR | ≤ 0.2
LWNE | ≤ 0.2
YAMR | ≤ 0.2
YPHD | ≤ 0.2
LNNS | ≤ 0.2
RSGW | ≤ 0.2
YQIT | ≤ 0.2
RFAL | ≤ 0.2
AGTL | ≤ 0.2
QHKD | ≤ 0.2
QHKQ | 0.404
QHVQ | 0.283
QHKP | 0.255
QHKG | 0.345
QHYQ | ≤ 0.2
QHKF | 0.297

Variant | one-hybrid fitness for binding NBS DNA
QHKN | 0.427
QHVN | ≤ 0.2
QHKH | 0.546
QHKS | 0.655
QHDH | ≤ 0.2
KHEE | ≤ 0.2
SFKI | ≤ 0.2
QVDA | ≤ 0.2
RIMY | ≤ 0.2
HVLC | ≤ 0.2
GDVT | ≤ 0.2
GYMF | ≤ 0.2
QQWC | ≤ 0.2
QQLN | ≤ 0.2
KQWT | ≤ 0.2
NQRT | ≤ 0.2
QQET | 0.371
QQES | 0.23
QQLD | ≤ 0.2
QQWT | 0.44
QQEI | ≤ 0.2
QQLT | 0.45
QQRT | 0.8
KQRT | 0.225
